Experimental data reported in PubChem BioAssay AID1159580 (chemical genetic matrix, 2015).
Hit rate of the full screen: of about 5,500 compounds, about 2,000 (36%) were called active. About 18% were inconclusive and are not listed. Cut-off read from the data, not from the text of the source: active = normalized growth mostly below about 0.91 (no sharp cut-off); inconclusive = no clear call, values can overlap the other calls; inactive = mostly above about 0.92. The list shows a part of the results.

Test: chemical genetic growth profiling, strain panel (AID 1159580);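 note: tested at 20 µM; growth read once vehicle control cultures reached saturation at 30 °C; 1 = growth at the plate median or of vehicle wells; lower values mean less growth of the strain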
Details: growth OD

Measured: normalized growth

CCC[C@@H]1C[C@@H](C(=O)N[C@H]([C@H]2O[C@H](SC)[C@H](O)[C@@H](O)[C@H]2O)[C@H](C)O)N(C)C1
inactive: S. cerevisiae deletion strains, locus YJR066W, strain TOR1, active compounds read low 0.967 | S. cerevisiae deletion strains, locus YJR075W, strain HOC1, active compounds read low 0.993 | S. cerevisiae deletion strains, locus YKL009W, strain mrt4, active compounds read low 0.974 | S. cerevisiae deletion strains, locus YKL068W, active compounds read low 0.991 | S. cerevisiae deletion strains, locus YKL085W, strain MDH1 (second series), active compounds read low 0.984 | S. cerevisiae deletion strains, locus YKL085W, strain MDH1, active compounds read low 0.984 | S. cerevisiae deletion strains, locus YKL160W, strain elf1, active compounds read low 0.964 | S. cerevisiae deletion strains, locus YKL190W, strain CNB1, active compounds read low 1.01 | S. cerevisiae deletion strains, locus YKR001C, strain vps1, active compounds read low 0.996 | S. cerevisiae deletion strains, locus YKR026C, strain gcn3, active compounds read low 0.979 | S. cerevisiae deletion strains, locus YKR091W, strain srl3, active compounds read low 0.987 | S. cerevisiae deletion strains, locus YLL001W, strain dnm1, active compounds read low 0.951 | S. cerevisiae deletion strains, locus YLL026W, active compounds read low 0.962 | S. cerevisiae deletion strains, locus YLL041C, strain sdh2, active compounds read low 0.982 | S. cerevisiae deletion strains, locus YLR027C, strain aat2, active compounds read low 0.97 | S. cerevisiae deletion strains, locus YLR039C, strain RIC1, active compounds read low 0.973 | S. cerevisiae deletion strains, locus YLR058C, strain SHM2, active compounds read low 0.977 | S. cerevisiae deletion strains, locus YLR102C, strain apc9, active compounds read low 0.992 | S. cerevisiae deletion strains, locus YLR113W, strain HOG1, active compounds read low 1.03 | S. cerevisiae deletion strains, locus YLR221C, strain rsa3, active compounds read low 1.03 | S. cerevisiae deletion strains, locus YLR258W, strain gsy2, active compounds read low 1 | S. cerevisiae deletion strains, locus YLR262C, strain YPT6 (second series), active compounds read low 0.965 | S. cerevisiae deletion strains, locus YLR262C, strain YPT6, active compounds read low 1.02 | S. cerevisiae deletion strains, locus YLR268W, strain sec22, active compounds read low 1.01 | S. cerevisiae deletion strains, locus YLR320W, strain mms22, active compounds read low 1.02 | S. cerevisiae deletion strains, locus YLR330W, strain CHS5, active compounds read low 0.986 | S. cerevisiae deletion strains, locus YLR342W, strain FKS1 (second series), active compounds read low 1 | S. cerevisiae deletion strains, locus YLR342W, strain FKS1, active compounds read low 0.966 | S. cerevisiae deletion strains, locus YLR357W, strain rsc2, active compounds read low 1 | S. cerevisiae deletion strains, locus YLR370C, strain arc18, active compounds read low 0.972 | S. cerevisiae deletion strains, locus YLR371W, strain rom2, active compounds read low 0.992 | S. cerevisiae deletion strains, locus YLR384C, strain iki3, active compounds read low 0.97 | S. cerevisiae deletion strains, locus YLR418C, strain cdc73, active compounds read low 0.975 | S. cerevisiae deletion strains, locus YML016C, strain PPZ1, active compounds read low 0.989 | S. cerevisiae deletion strains, locus YML032C, strain rad52, active compounds read low 1 | S. cerevisiae deletion strains, locus YML120C, strain ndi1, active compounds read low 0.95 | S. cerevisiae deletion strains, locus YML124C, strain tub3, active compounds read low 0.998 | S. cerevisiae deletion strains, locus YMR058W, strain fet3, active compounds read low 0.975 | S. cerevisiae deletion strains, locus YMR078C, strain ctf18, active compounds read low 0.986 | S. cerevisiae deletion strains, locus YMR125W, strain sto1, active compounds read low 0.992 | S. cerevisiae deletion strains, locus YMR129W, active compounds read low 0.991 | S. cerevisiae deletion strains, locus YMR205C, strain PFK2, active compounds read low 0.99 | S. cerevisiae deletion strains, locus YMR223W, strain ubp8, active compounds read low 0.962 | S. cerevisiae deletion strains, locus YMR231W, strain pep5, active compounds read low 0.996 | S. cerevisiae deletion strains, locus YMR263W, strain SAP30, active compounds read low 0.996 | S. cerevisiae deletion strains, locus YMR307W, strain GAS1, active compounds read low 1 | S. cerevisiae deletion strains, locus YNL067W, strain RPL9B, active compounds read low 1.01 | S. cerevisiae deletion strains, locus YNL071W, strain lat1, active compounds read low 0.986 | S. cerevisiae deletion strains, locus YNL183C, strain NPR1, active compounds read low 0.968 | S. cerevisiae deletion strains, locus YNL209W, strain ssb2, active compounds read low 0.993 | S. cerevisiae deletion strains, locus YNL233W, strain BNI4, active compounds read low 0.984 | S. cerevisiae deletion strains, locus YNL248C, strain rpa49, active compounds read low 1.02 | S. cerevisiae deletion strains, locus YNL250W, strain rad50, active compounds read low 0.979 | S. cerevisiae deletion strains, locus YNL271C, strain bni1, active compounds read low 0.985 | S. cerevisiae deletion strains, locus YNL298W, strain CLA4, active compounds read low 0.989 | S. cerevisiae deletion strains, locus YNL307C, strain MCK1, active compounds read low 0.993 | S. cerevisiae deletion strains, locus YNL322C, strain KRE1 (second series), active compounds read low 0.987 | S. cerevisiae deletion strains, locus YNL322C, strain KRE1, active compounds read low 0.993 | S. cerevisiae deletion strains, locus YNR049C, strain mso1, active compounds read low 0.977 | S. cerevisiae deletion strains, locus YNR052C, strain pop2, active compounds read low 0.987 | S. cerevisiae deletion strains, locus YOL012C, strain htz1 0.745 | S. cerevisiae deletion strains, locus YOL147C, strain pex11, active compounds read low 0.985 | S. cerevisiae deletion strains, locus YOR001W, strain rrp6, active compounds read low 0.947 | S. cerevisiae deletion strains, locus YOR061W, strain CKA2, active compounds read low 0.998 | S. cerevisiae deletion strains, locus YOR069W, strain VPS5, active compounds read low 0.99 | S. cerevisiae deletion strains, locus YOR070C, strain gyp1, active compounds read low 0.993 | S. cerevisiae deletion strains, locus YOR080W, strain dia2, active compounds read low 0.971 | S. cerevisiae deletion strains, locus YOR083W, strain WHI5, active compounds read low 0.966 | S. cerevisiae deletion strains, locus YOR106W, strain vam3, active compounds read low 0.951 | S. cerevisiae deletion strains, locus YOR136W, strain idh2, active compounds read low 0.984 | S. cerevisiae deletion strains, locus YOR144C, strain elg1, active compounds read low 0.985 | S. cerevisiae deletion strains, locus YOR184W, strain ser1, active compounds read low 0.978 | S. cerevisiae deletion strains, locus YOR231W, strain MKK1, active compounds read low 1.04 | S. cerevisiae deletion strains, locus YOR265W, strain rbl2, active compounds read low 0.983 | S. cerevisiae deletion strains, locus YOR270C, strain vph1, active compounds read low 0.948 | S. cerevisiae deletion strains, locus YOR290C, strain snf2, active compounds read low 1 | S. cerevisiae deletion strains, locus YOR316C, strain cot1, active compounds read low 0.992 | S. cerevisiae deletion strains, locus YPL051W, strain arl3, active compounds read low 1 | S. cerevisiae deletion strains, locus YPL078C, strain atp4, active compounds read low 0.928 | S. cerevisiae deletion strains, locus YPL106C, strain sse1, active compounds read low 0.94 | S. cerevisiae deletion strains, locus YPL240C, strain hsp82, active compounds read low 0.981 | S. cerevisiae deletion strains, locus YPL241C, strain CIN2, active compounds read low 0.998 | S. cerevisiae deletion strains, locus YPL256C, strain CLN2, active compounds read low 1.03 | S. cerevisiae deletion strains, locus YPR119W, strain clb2, active compounds read low 0.997 | S. cerevisiae deletion strains, locus YPR141C, strain kar3, active compounds read low 0.985 | S. cerevisiae deletion strains, locus YPR163C, strain tif3, active compounds read low 0.987 | S. cerevisiae deletion strains, locus YPR167C, strain met16, active compounds read low 0.993 | S. cerevisiae deletion strains, strain wtn01, active compounds read low 0.98 | S. cerevisiae strains, strain wild type, active compounds read low 1.01
